Assay outcomes from PubChem BioAssay.
CF NFkB inh = cystic fibrosis NF-kB activation inhibition; KKLEB NF-kB-GFP reporter, PAF-induced, GFP fluorescence overnight; inhibition, % at 5 µM; 0.86% of 360,000 active;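 active means at least 50% inhibition at 5 µM, scaled per plate between neutral and stimulator controls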;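 further: PAF is a Pseudomonas aeruginosa culture filtrate used as stimulus; plate controls were PAF-stimulated DMSO wells for no effect and unstimulated DMSO wells for full effect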
TWEAK-Fn14 inh = TWEAK-Fn14 signaling inhibition; TWEAK-stimulated Fn14 reporter cells, luciferase luminescence, 8 h; inhibition, % at 10 µM; 2% of 360,000 active; AID 1159606; in the data active means inhibition above about 50%
Peg3 prom inh = inhibitors of Peg3 promoter. HeLa PEG-Prom luciferase reporter, luminescence, overnight. inhibition, % at 20 µM. 1.7% of 360,000 active. AID 588405;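 active means inhibition of at least 50% at 20 µM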
HIF-2a block = inhibitors of HIF-2a; 786-0 RCC cells HIF-2a reporter, luciferase luminescence, overnight; 0.72% of 360,000 active; inhibition, % at 18.8 µM;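 active means inhibition of the luminescence signal of 40% or more relative to plate controls, in a single-dose primary screen at 18.75 µM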
TROY signal inh = inhibitors of TROY-dependent NF-kB signaling; Q293 LMP1-TROYcd NF-kB luciferase reporter, 4 h; inhibition, % at 10 µM; 0.98% of 360,000 active; AID 1347056;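 active means compounds whose plate-normalised and pattern-corrected inhibition of the luciferase reporter signal at the single screening dose is 50% or more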
KKLEB cytotox = CF airway cell cytotoxicity counter-screen | KKLEB CF airway cells viability, ATPlite luminescence, overnight; active compounds read low; cells stimulated with P. aeruginosa culture filtrate | activity change (cytotoxicity), % at 5 µM | 0.36% of 360,000 active;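 active means corrected activity change at or below -50% at 5 µM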
Starred values were filed as active, the others as inactive; . = not tested or not shown. Sampled rows, rich in hits. Any-hit rate of the full collection: about 4%.

SMILES | CF NFkB inh | TWEAK-Fn14 inh | Peg3 prom inh | HIF-2a block | TROY signal inh | KKLEB cytotox
COC(=O)c1sccc1NC(=O)Nc1ccc(C(C)=O)cc1 | -16.3 | 59.1* | -18.9 | -62.1 | 36.7 | 8.5
COc1ccccc1C(=O)Nc1c[nH]c(=O)[nH]c1=O | -19.9 | 3.4 | 64.5* | 1.7 | -10.3 | 14.2
Clc1ccc(Cc2noc(CN3CCN(c4ccccc4)CC3)n2)c(Cl)c1 | -19.2 | -3.3 | 54.5* | 12.4 | -1.9 | -2.0
CCN1CCN(CCCNC(=O)c2ccc3c(Cl)c4c(nc3c2)CCCC4)CC1 | 18.7 | -26.7 | 73.6* | -18.4 | 8.5 | -4.4
CCCCCCSc1ccc([C@@H]2[C@H]3C(=O)N(CC)C(=O)[C@H]3[C@]3(C(=O)OC)CCCCN23)cc1OC | 16.2 | -4.0 | 18.8 | -3.5 | -40.4 | -14.0
Cc1ccc2c(c1)N(C(=O)CCC(=O)NCc1cccc(F)c1)CCO2 | 9.9 | 8.2 | 1.3 | 1.8 | -10.6 | -16.7
COc1cc(C(=O)Nc2ccc(C)cn2)ccc1OCC(=O)N1CCOCC1 | -30.5 | 11.4 | -13.9 | -45.9 | -7.4 | 7.0
O=C(NCC(c1cccnc1)N1CCN(c2ccc(F)cc2)CC1)C1CCCCC1 (centres undefined) | 13.9 | 13.7 | 0.1 | -1.5 | 1.1 | -8.1
Cc1ccc(C)c(N2CCN(C(=O)C3CCCN(c4ncnc5c4nc4n5CCCCC4)C3)CC2)c1 (centres undefined) | 10.3 | 27.6 | 34.0 | 20.7 | 42.5 | 1.3
COC(=O)c1ccc2cc(OC)cc([N+](=O)[O-])c2n1 | -6.1 | -26.1 | -11.3 | -15.2 | -26.5 | -14.6
Nc1cc(=O)[nH]c(SCC(=O)N2N=C(c3ccc(Cl)cc3)CC2c2ccco2)n1 (centres undefined) | 5.1 | 0.8 | -24.7 | -37.4 | -26.6 | 5.7
COc1ccccc1C(=O)NCC(=O)OCC(=O)Nc1ccc2[nH]c(=O)[nH]c2c1 | 13.8 | 5.5 | -4.5 | 5.1 | 0.6 | -1.7
CNC(=O)COc1ccc(S(=O)(=O)N2CCCC2)cc1 | -2.3 | 4.6 | 9.8 | 12.8 | 6.1 | 11.2
CC1=NN(c2ccc(C)cc2)C(=O)/C1=C\C=C\c1ccccc1 | -10.2 | 94.4* | 46.3 | 23.5 | -4.9 | 13.1
COC(=O)c1ccc2nc(-c3ccco3)c(Cc3cccc(Cl)c3)n2c1 | . | 23.4 | . | -13.0 | -8.4 | .
NS(=O)(=O)c1ccc(CNC(=O)c2ccc(NS(=O)(=O)c3ccc4[nH]c(=O)[nH]c4c3)cc2)cc1 | -25.0 | -21.4 | 6.3 | 2.4 | -15.4 | 5.1
N#Cc1nc(-c2ccco2)oc1NCCc1ccccc1 | -0.4 | 61.5* | -130.7 | -131.0 | . | 5.2
CCC(C)c1ccc(NC(=O)NCCN2CCCCC2)cc1 (centres undefined) | -2.3 | -4.8 | 9.8 | 15.2 | 14.7 | 2.3
Cc1sc2nc(SCC(=O)Nc3c(C)n(C)n(-c4ccccc4)c3=O)n(C)c(=O)c2c1C | -3.2 | 58.5* | 16.2 | 16.8 | 7.3 | 1.5
CCc1nnc(SCC(=O)NC2CCCCC2)nc1CC | 11.0 | -3.0 | 76.5* | -4.1 | -3.7 | -3.7
CCCn1c(SCC(=O)Nc2cccc(S(=O)(=O)NC3=NCCCCC3)c2)nc2ccccc2c1=O | -4.5 | 78.0* | 27.9 | 9.4 | 57.1* | 0.3
O=C(CSc1ncnc2c1oc1ccccc12)Nc1nc2ccccc2s1 | 45.5 | -39.5 | 56.1* | 21.4 | 29.3 | -33.9
CCCOc1ccc2c(c1)C(=NN=C(N)N)c1cc(OCCC)ccc1-2 | -2.4 | 7.6 | 89.9* | -12.4 | -10.9 | -13.0
CN(C)CCCNc1ncnc2sc(-c3ccccc3)cc12 | -20.7 | -1.0 | 71.0* | 0.7 | -2.9 | 4.3
O=c1c2ccc(F)cc2sn1-c1ccccc1 | 54.1* | 0.9 | -95.1 | -47.5 | -22.5 | 4.8
O=C(Nc1ccc(F)cc1F)C1CCCN(c2ncnc3c2nc2n3CCCCC2)C1 (centres undefined) | -2.0 | -2.5 | 27.7 | 18.7 | 21.0 | -23.1
Cc1ccc2occ(/C=N/NC(=O)c3ccccc3O)c(=O)c2c1 | 41.9 | 57.9* | 32.8 | -0.4 | 20.3 | 6.1
CCOC(=O)CSC1=NC(=O)/C(=C/c2ccc(Br)cc2)S1 | 41.7 | -31.2 | 74.5* | -129.9 | -9.3 | -16.3
Cc1cc(NC(=O)CSc2nc3c(sc4ccccc43)c(=O)n2CCc2ccccc2)n[nH]1 | 18.0 | 0.2 | 3.0 | 6.4 | -31.6 | -15.3
